# Measured values taken from PubChem BioAssay (EPA / NIEHS).
# Calls of active or inactive are those of the source. Rule for the calls: active = hit-call score of the fitted dose curve at least 0.9, where 1 is the maximum; inactive = score below 0.9.
# Read-out: Interleukin-8 (IL8), CXCL8 (gene 3576)
# Assay: BSK_SAg_IL8: BioMAP Diversity Plus: SAg Assay for Interleukin-8 (IL8) Biomarker Activity (AID 2283094)
# Details: primary human HUVEC with PBMC; actives raise or lower the signal
# Procedure: BSK_SAg is a cell-based, multiplexed-readout assay that uses umbilical vein endothelium and peripheral blood mononuclear cells, a human vascular primary cell co-culture, with measurements taken at 24 hours after chemical dosing in a 96-well plate.BSK_SAg_IL8 is an assay component measured in the BSK_SAg assay. It measures IL-8 antibody related to regulation of gene expression using ELISA technology.Data from the assay component BSK_SAg_IL8 was analyzed into 1 assay endpoint. This assay endpoint, BSK_SAg_IL8, was analyzed with bidirectional fitting relative to DMSO as the negative control and baseline of activity. Using a type of binding reporter, gain or loss-of-signal activity can be used to understand changes in the signaling as they relate to the gene CXCL8. Furthermore, this assay endpoint can be referred to as a primary readout, because this assay has produced multiple assay endpoints where this one serves a signaling function. To generalize the intended target to other relatable targets, this assay endpoint is annotated to the cytokine intended target family, where the subfamily is interleukins.
# The levels of cell surface (or secreted, indicated by the prefix "s") biomarker endpoints were measured by ELISA. Overt cytotoxicity to cells in confluent adherent cultures (all systems other than the BT system) was assessed by measuring total protein levels using sulforhodamine B (SRB) staining in parallel cultures at the time of biomarker measurements, indicated as SRB endpoints. For proliferation assays for adherent cell types, individual cell types are cultured at sub-confluence and relative cell numbers quantified by SRB staining at time points optimized for each system (48 h: 3C and CASM3C systems; 72 h: BT and HDF3CGF systems; 96 h: SAg system). SRB was performed by staining cells with 0.1% SRB after fixation with 10% TCA and reading wells at 560 nm.Viability and proliferation of PBMC (T cells) was quantified by Alamar Blue reduction for the SAg and BT systems. For PBMC viability (referred to as PBMC Cytotoxicity within the assay endpoint names), cells were plated (75,000/well in a 96-well plate) and then chemical samples added for 1 h before addition of activators, SEB and TSST-1 (20 ng/mL final concentration each). Cells were incubated for 90 h. Then, Alamar Blue (20 uL/well) (Invitrogen, Cat DAL1100) was added for 6 h, and the plates were read with a fluorescence microplate reader at 546/580 nm (excitation/emission). For PBMC proliferation, cells were plated and activated as above but incubated for only 16 h prior to addition of Alamar Blue. Plates were read after 6 h.
SMILES,outcome,AC50
CC(C)c1ccc(C(=O)N=C(N)N)cc1S(C)(=O)=O,inactive,
CCCCCCC(=O)OCC,inactive,
Nc1nc(N)c2nc(CNc3ccc(C(=O)N[C@@H](CCC(=O)O)C(=O)O)cc3)cnc2n1,inactive,
CNCc1cc(F)ccc1Oc1ccc(Cl)c(Cl)c1,,20 µM (active)
Cc1cccc([N+](=O)[O-])c1C,inactive,
CC1(C)NC(=O)NC1=O,inactive,
CCCCCCCC=O,inactive,
O=C(OCCCCCOC(=O)c1ccccc1)c1ccccc1,inactive,
O=C(O)CCCCC(=O)O,inactive,
O=c1c(O)c(-c2ccc(O)c(O)c2)oc2cc(O)cc(O)c12,inactive,
Nc1ccc2c(c1)C(=O)c1ccccc1C2=O,inactive,
Oc1ccc2c(c1)OC[C@@H](N1CCC(O)(c3ccc(F)cc3)CC1)[C@H]2O,inactive,
CC(CO)OC(C)CO (stereo not given) (tested in a mixture with another compound),inactive,
CCCCN(CCCC)CCCC,inactive,
FC(F)(F)C(F)(F)C(F)(F)C(F)(F)C(F)(F)C(F)(F)CCI,inactive,
CCCCc1ccc2c(n1)[C@@H](c1ccc(OC)cc1C[C@H](C)C(=O)O)[C@H](C(=O)O)[C@H]2c1ccc2c(c1)OCO2,inactive,
Clc1cc(Cl)c(Cl)cc1Cl,inactive,
CCOC(=O)C(C)(C)Oc1ccc(Cl)cc1,inactive,
CCCCCCCCCCCCCO,,38 µM (active)
CNC(=O)[C@H]1O[C@@H](n2cnc3c(NCc4cc(Cl)ccc4OCc4cc(C)no4)ncnc32)[C@H](O)[C@@H]1N,inactive,

SMILES,outcome,AC50
COc1ccc(S(=O)(=O)N2C(=O)[C@@](c3ccccc3OC)(N3C[C@H](O)C[C@H]3C(=O)N(C)C)c3cc(Cl)ccc32)c(OC)c1,,20 µM (active)
Cc1ccc(C)c(O)c1C,inactive,
O=[N+]([O-])C(CO)(CO)CO,inactive,
Cc1nc(-c2ccc3c(c2)CCN(CCC2CCC(NC(=O)/C=C/c4ccc(F)cc4)CC2)CC3)no1 (stereo not given),inactive,
Cc1oc(-c2ccccc2)nc1CCOc1cccc2c1ccn2CCC(=O)O,inactive,
CCc1c(C(=O)NN2CCCCC2)nn(-c2ccc(Cl)cc2Cl)c1-c1ccc(Br)cc1,,7.03 µM (active)
C[Si]1(C)O[Si](C)(C)O[Si](C)(C)O[Si](C)(C)O1,inactive,
COC(=O)c1ccc(O)cc1,inactive,
CCCCCCCCCCCC(=O)OC,inactive,
NC(=O)Cn1c(=O)cc(CCN2CCN(c3nccc4sccc34)CC2)c2ccc(F)cc21,inactive,
Cc1ccc(N(C)C)cc1,inactive,
Nc1ccc(S(=O)(=O)c2ccc(N)cc2)cc1,inactive,
Cc1nc(C)nc(N2C[C@@H](C)N(c3ccnc([C@@H](C)O)n3)[C@@H](C)C2)n1,inactive,
Cc1ccc(C(C)C)c(O)c1,inactive,
COc1ccc2c(c1)c(CC(=O)O)c(C)n2C(=O)c1ccc(Cl)cc1,inactive,
c1cc(-c2ccncc2)ccn1,inactive,
CC(C)(C)c1cc(O)c(C(C)(C)C)cc1O,inactive,
CC(=O)Oc1ccccc1C(=O)O,inactive,
Oc1ccc2ccccc2c1N=Nc1ccccc1,inactive,
CC1=C(/C=C/C(C)=C/C=C/C(C)=C/CO)C(C)(C)CCC1,inactive,
